Assay outcomes deposited in PubChem BioAssay by National Center for Advancing Translational Sciences (NCATS).
Shown are actives, neighbours in structure and some others; about 12% of the full set was active somewhere.
Sfp PPTase inh – qHTS Assay for Inhibitors of Bacillus subtilis Sfp phosphopantetheinyl transferase (PPTase); Biochemical Sfp PPTase activity, qHTS; hit rate 3.5% among 310,000; Potency, µM, most hits filed as inhibitors; AID 1490, 2009;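 also: the enzyme is Sfp with the accession as filed and its product quenches rhodamine fluorescence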
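Fluorescence-quenching assay with 15 nM Sfp, 5 uM rhodamine-CoA and 12.5 uM BHQ-2-labelled ybbR peptide in pH 7.6 Hepes/MgCl2 buffer. Enzyme was pre-incubated with compound for 15 min at room temperature. Rate was taken from the 30-min fluorescence change (525/598 nm).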
BAZ2B inh – qHTS Assay for Inhibitors of BAZ2B; AlphaScreen BAZ2B-H3K14Ac peptide displacement; AID 504333, 2011; Potency, µM (titrated, usually from 114 µM), most hits filed as inhibitors; hit rate 4.4% among 360,000; Bromodomain adjacent to zinc finger domain protein 2B (Homo sapiens), Q9UIF8; also: nearly all actives have a fitted effect of over 60% in size
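In this displacement format the biotinylated H3(5-23) peptide acetylated at Lys14 serves as ligand at 50 nM, with BAZ2B at 50 nM in PBS pH 7.4 containing 0.01% Tween-20. Donor and acceptor beads are 10 ug/mL final.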
HP1b binding inh – HTS for Inhibitors of HP1-beta Chromodomain Interactions with Methylated Histone Tails | Chromobox protein homolog 1 (Homo sapiens), P83916 | AlphaScreen HP1-beta / biotin-H3K9me3 peptide binding | Potency, µM (top dose mostly 114 µM), hits mostly inhibitors | hit rate 0.56% among 390,000 | AID 540317, 2011; also: nearly all actives have a fitted effect of over 70% in size
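HP1-beta protein (50 nM final) preincubated 30 min at room temperature with biotinylated H3(1-18)K9me3 peptide (50 nM) in PBS pH 7.4, 0.01% Tween-20, then compound added for 30 min. AlphaScreen streptavidin donor/nickel chelate acceptor beads (10 ug/mL final), 30 min dark, luminescence read.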
PLK1 PBD inh – qHTS for Inhibitors of PLK1-PDB (polo-like kinase 1 - polo-box domain): Primary Screen. AID 720504, 2013. Plk1 PBD binding of FITC phosphopeptide, fluorescence polarization. hit rate 2.8% among 360,000. Potency, µM, most hits filed as inhibitors; also: series mostly up to about 57 µM; nearly all actives have a fitted effect of over 65% in size
Target sequence (P53350 whole entry, looked up, the tested form may be a part): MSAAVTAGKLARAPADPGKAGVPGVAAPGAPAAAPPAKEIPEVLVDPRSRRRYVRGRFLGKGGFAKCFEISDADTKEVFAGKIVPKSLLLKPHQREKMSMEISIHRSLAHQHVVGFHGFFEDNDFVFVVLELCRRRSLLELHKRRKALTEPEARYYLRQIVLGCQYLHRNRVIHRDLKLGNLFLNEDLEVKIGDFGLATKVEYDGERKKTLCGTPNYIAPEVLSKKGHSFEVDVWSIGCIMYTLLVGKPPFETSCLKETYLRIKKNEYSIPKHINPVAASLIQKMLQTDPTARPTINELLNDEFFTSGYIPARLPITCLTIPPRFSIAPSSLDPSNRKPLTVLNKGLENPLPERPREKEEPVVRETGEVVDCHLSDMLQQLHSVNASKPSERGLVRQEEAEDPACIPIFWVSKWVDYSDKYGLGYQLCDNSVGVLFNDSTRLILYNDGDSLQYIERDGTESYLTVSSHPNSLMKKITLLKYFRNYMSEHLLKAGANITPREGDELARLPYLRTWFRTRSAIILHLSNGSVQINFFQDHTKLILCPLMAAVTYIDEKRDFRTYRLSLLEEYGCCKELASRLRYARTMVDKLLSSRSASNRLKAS
G9a inh – qHTS Assay for Inhibitors of Histone Lysine Methyltransferase G9a | Histone-lysine N-methyltransferase EHMT2 (Homo sapiens), Q96KQ7 | G9a H3K9 monomethylation, AlphaScreen, 2 h | Potency, µM (top dose mostly 102 µM), usual class: inhibitors | hit rate 8.8% among 350,000 | AID 504332, 2011; also: nearly all actives have a fitted effect of over 75% in size
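Using a bead-based AlphaScreen, monomethylated H3K9 product from 2 h room-temperature reactions (G9a 20 nM, peptide 500 nM, SAM 20 uM) was detected with 0.5 ug/mL rabbit anti-H3K9me1 antibody.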
JMJD2A Tudor inh – qHTS Assay for Inhibitors of JMJD2A-Tudor Domain; Potency, µM (series often up to 114 µM), hits mostly inhibitors; hit rate 4.4% among 390,000; AID 504339, 2011; AlphaScreen JMJD2A-Tudor / H3K4me3 peptide binding; Lysine-specific demethylase 4A (Homo sapiens), O75164; also: nearly all actives have a fitted effect of over 50% in size
Large screens that a line does not name were inactive. Calls follow the shape of the dose curve; as a rule, active = well fitted curve in the direction sought with a large enough effect; inconclusive = small, poorly fitted or top-dose-only effect, or another doubt; inactive = no such curve, though single readings can be large; an effect the other way counts as inactive or inconclusive.

COc1ccc(CC(=O)N2CCc3cc(OC)c(OC)cc3C2COc2ccc(F)cc2)cc1 (stereo unspecified)	BAZ2B inh inconclusive, JMJD2A Tudor inh inconclusive (no result: Sfp PPTase inh, PLK1 PBD inh)
N#Cc1nc(-c2ccc(COc3ccc(Cl)cc3)o2)oc1N1CCC(C(N)=O)CC1	BAZ2B inh inconclusive, G9a inh 8.9µM (no result: Sfp PPTase inh, PLK1 PBD inh)
Cn1c(=O)c(S(=O)C2CCCCC2)c(O)c2ccccc21 (stereo unspecified)	none (no result: Sfp PPTase inh, BAZ2B inh, G9a inh)
O=[N+]([O-])c1ccc2c(c1)[nH]c(=S)n2-c1ccccc1	BAZ2B inh inconclusive, PLK1 PBD inh 6µM, G9a inh 3.2µM, JMJD2A Tudor inh inconclusive
C#CCSc1nnc(-c2ccc([N+](=O)[O-])cc2)o1	G9a inh 50µM
CCCC1=NN2C(=N)/C(=C\c3cc(C)n(-c4cc(C)cc(C)c4)c3C)C(=O)N=C2S1	Sfp PPTase inh 20µM, PLK1 PBD inh inconclusive, JMJD2A Tudor inh inconclusive
Cc1cc(OCC(O)CN2CCN(C)CC2)ccc1C(C)C (stereo unspecified)	G9a inh 89µM
C/C=C(/C)C(=O)Nc1cccc(C2=NOC3(C2)C[C@H](C(N)=O)N(C(=O)Cc2ccc([N+](=O)[O-])cc2)C3)c1 (stereo partly specified)	none
COc1ccc(C(C[N+](=O)[O-])c2c(C)[nH]n(-c3ccccc3)c2=O)cc1 (stereo unspecified)	Sfp PPTase inh 40µM, HP1b binding inh inconclusive, PLK1 PBD inh 24µM, JMJD2A Tudor inh 89µM
CN1CCc2c(sc(NC(=O)CS(=O)(=O)c3ccccc3)c2C(N)=O)C1	G9a inh 50.1µM (no result: Sfp PPTase inh)
Nc1ccc(N2CCN(CCCCN3C(=O)C4CCCN4C3=O)CC2)cc1 (stereo unspecified)	BAZ2B inh inconclusive, G9a inh 10µM, JMJD2A Tudor inh inconclusive
CCOC(=O)C1OC1(c1ccccc1)c1ccccc1 (stereo unspecified)	none (no result: Sfp PPTase inh, BAZ2B inh, G9a inh)
COC(=O)c1c(C)cc(O)cc1O	none (no result: BAZ2B inh, G9a inh)
CC12CCC(C(=O)Nc3ccc(Br)cn3)(OC1=O)C2(C)C (stereo unspecified)	none
CC(C)C[C@@H](CN)NC(=O)c1nc[nH]c1C(=O)N[C@@H](CC(C)C)C(=O)CNC[C@H](C)NC(=O)c1nc[nH]c1C(=O)N[C@@H](CC(=O)O)C(=O)O	JMJD2A Tudor inh 79.4µM (no result: Sfp PPTase inh, BAZ2B inh, G9a inh)
O=C(NC(=S)Nc1ccc(NC(=O)c2cccs2)cc1)c1ccco1	HP1b binding inh inconclusive, PLK1 PBD inh 19µM, JMJD2A Tudor inh inconclusive
Oc1ccccc1C1NN=C(c2ccccc2)S1 (stereo unspecified)	BAZ2B inh 18µM, PLK1 PBD inh inconclusive (no result: G9a inh)
COc1ccccc1NC(=S)NNC(=O)c1ccccc1	none (no result: Sfp PPTase inh, BAZ2B inh, G9a inh)
O=C(Nc1nnc(-c2ccc3c(c2)OCCO3)o1)C1CCCCC1	none (no result: BAZ2B inh)
CN1/C(=C\C=N\O)C(C)(C)c2ccccc21	none
CC(NC(=O)CN(c1ccc(Cl)cc1)S(C)(=O)=O)c1ccccc1 (stereo unspecified)	none (no result: G9a inh)
CC(O)Cn1c(N2CCCC2)nc2c1c(=O)[nH]c(=O)n2C (stereo unspecified)	none
O=C(Nc1ccc(F)cc1)c1cccn1-c1nnc(N2CCCCC2)s1	none (no result: Sfp PPTase inh, PLK1 PBD inh)
Cc1ccc(-c2n[nH]c(=S)n2/N=C/C=C\c2ccccc2[N+](=O)[O-])cc1	BAZ2B inh inconclusive, G9a inh inconclusive, JMJD2A Tudor inh inconclusive
COc1ccccc1CN1C(=O)c2ccccc2C1C(=O)NC1CCC(C)CC1 (stereo unspecified)	PLK1 PBD inh 19µM, JMJD2A Tudor inh inconclusive
COc1ccc(NC(=O)c2c3c(nc4ccccc24)CCC3)cc1S(=O)(=O)N1CCOCC1	BAZ2B inh 50µM, PLK1 PBD inh inconclusive, G9a inh inconclusive, JMJD2A Tudor inh inconclusive
CC(=O)N/N=C/c1c(C)[nH]n(-c2ccccc2)c1=O	BAZ2B inh 79µM, JMJD2A Tudor inh 50µM
COc1ccc(CCNC(=O)CSc2n[nH]c(-c3ccccc3Cl)n2)cc1OC	none (no result: Sfp PPTase inh, PLK1 PBD inh)
O=C(O)C1CCNCC1	none (no result: Sfp PPTase inh, BAZ2B inh, HP1b binding inh, PLK1 PBD inh, JMJD2A Tudor inh)
COc1ccccc1NC1=NCC(=O)N1Cc1ccccc1	none
COc1cccc(NC(=O)CSc2nc(C)c(Cc3ccccc3)c(=O)[nH]2)c1	none (no result: Sfp PPTase inh, PLK1 PBD inh)
